This is an account of results in PubChem BioAssay AID1224854 (National Center for Advancing Translational Sciences (NCATS), 2016).

Records with an inconclusive call do not appear. Where a call stands in place of a potency, no number is given. The source made the active and inactive calls. Calls come from the whole dose curve; as a rule, active = well fitted activation curve with a large enough effect; inconclusive = small, poorly fitted or top-dose-only effect; inactive = flat fitted curve, though single readings scatter.

The nature of the experiment: Cell viability assay for measurement of the protective activity of small molecules against cell death caused by Zika virus infection in human astrocytoma cells. As to conditions: SNB-19 Zika virus cytoprotection, ATP luminescence, 72 h; series mostly up to 46.1 µM. The source says: National Center for Advancing Translational Sciences [NCATS] Johns Hopkins University School of Medicine Florida State University Assay Overview: Zika virus infection causes cell death in certain cell types including human neural progenitor cells (hNPCs), astrocytes, and astrocytoma cell line (SNB-19). This cell viability assay measures the ATP content (level) in human astrocytoma cells (SNB-19) using a luminescence readout that is proportional to viable cell numbers. Decrease in the luminescence signal after Zika virus infection indicates the cell death caused by Zika virus. Small molecule inhibitors […] the decreased luminescence signal after Zika virus infection, indicating the protective effect of that small molecule on the cell death caused by Zika virus infection. This observed protective effect of small molecules against Zika virus induced cell death may result from inhibition of virus replication or cellular response to the virus infection.
Assay Protocol Summary: The medium for SNB-19 cells is composed of RPMI 1640 (ATCC, Cat.# 30-2001), 10% fetal bovine serum (FBS) (GE healthcare Life Sciences, Cat.# SH30071.03), and 1% Pen/Strep (Gibco, Cat.# 15140-122). The ATP content assay kit (PerkinElmer, Cat.# 6016731) was used to determine cell viability. The reagent was reconstituted and prepared as described by the manufacturer. Cells were seeded in 384- or 1536-well assay plates and cultured at 37 C with 5% CO2 for 16 to 20 hours. The typical cell seeding density in the 1536-well plate assay is 250 cells/well in 3ul medium for SNB-19 cells in tissue culture treated plates. Compounds were added to cells and incubated for one hour before addition of ZIKV solution to cells (2 FFU/cell). After incubation at 37 C with 5% CO2 for 72 hours, the reagent mixture of the ATP content assay kit was added to each well, followed by incubation at room temperature for 10 minutes. The luminescence intensity of the assay plates was measured using a ViewLux plate reader (PerkinElmer). […] The percentage inhibitions of the decreased cell viability by small molecule inhibitors were then calculated.
On to `CCCS(=O)c1ccc2nc(NC(=O)OC)[nH]c2c1` (stereo not given), for which the Potency entry was “inactive”.

`Cc1cccc(/C=C/c2ccccc2)n1`: the Potency result is “inactive”.

Turning to `N#CC1(c2ccc(NC(=O)c3cccnc3NCc3ccncc3)cc2)CCCC1`, the Potency entry was “inactive”. The entry for `Cc1ccc(C(=O)c2ccc(CC(=O)O)n2C)cc1` is “inactive”; for `Nc1ccc2c(c1)CN1C(=O)c3ccccc3C1=N2` it is “inactive”; for `COc1cccc(-c2cc(=O)c3ccccc3o2)c1N` it is “inactive”. On to `Clc1ccccc1-c1nc(-c2ccncc2)no1`, for which the Potency result was “inactive”.

In the case of `CC(=O)Oc1cccc2c1C(=O)c1c(OC(C)=O)cc(C(=O)O)cc1C2=O`, the Potency result was “inactive”. As for `O=C(O)c1cc([N+](=O)[O-])ccc1NCCCc1ccccc1`, the Potency result was “inactive”. For `COc1cc2nc(N3CCN(C(=O)C4CCCO4)CC3)nc(N)c2cc1OC` (stereo not given), the Potency entry was “inactive”. As for `Cc1c(C(=O)O)c(O)cc2c1C(=O)c1c(O)c([C@@H]3O[C@H](CO)[C@@H](O)[C@H](O)[C@H]3O)c(O)c(O)c1C2=O`, the Potency result was “inactive”. In the case of `COc1ccc(-c2cc(=S)ss2)cc1`, the Potency result is “inactive”. The entry for `CCCSc1ccc2nc(NC(=O)OC)[nH]c2c1` is “inactive”; for `CCN(CC)c1ccc(C(=C2C=CC(=[N+](CC)CC)C=C2)c2cc(S(=O)(=O)O)ccc2S(=O)(=O)[O-])cc1` it is “inactive”. In the case of `CC(C(=O)O)c1ccc(C(=O)c2cccs2)cc1` (stereo not given), the Potency result was “inactive”. Take `CCC(C(=O)O)c1ccc(N2Cc3ccccc3C2=O)cc1` (stereo not given): the Potency result is “inactive”. In the case of `Cc1ccc2c(n1)Oc1ccc(C(C)C(=O)OCC(=O)N(C)C)cc1C2` (stereo not given), the Potency entry was “inactive”.

With `O=C(O)c1ccccc1Nc1cccc(C(F)(F)F)c1`, the Potency entry was “inactive”. As for `c1ccc(CCNc2nc(-c3ccccc3)cs2)cc1`, the Potency result was “inactive”.

On to `COc1cc(NC(C)CCCN)c2ncccc2c1` (stereo not given), for which the Potency is 17.3 µM (active). For `N[C@H](CSC(c1ccccc1)(c1ccccc1)c1ccccc1)C(=O)O`, the Potency result was “inactive”. Turning to `O=C(O)c1ccccc1NCCc1ccccc1`, the Potency entry was “inactive”. Consider `CC(C)c1ccc2oc3nc(N)c(C(=O)O)cc3c(=O)c2c1`, for which the Potency result was “inactive”. As for `CC(O)=C(C#N)C(=O)Nc1ccc(C(F)(F)F)cc1`, the entry is “inactive”; as for `CC1(C)Cc2c(sc(NC(=S)NC(=O)c3ccccc3)c2C(=O)O)CO1`, “inactive”; as for `C/C(=N\O)c1ccc(OCC(=O)N2CCCCC2)cc1`, “inactive”.

Take `CCN1/C(=C/C=C/c2sc3ccccc3[n+]2CC)Sc2ccccc21`: the Potency result is “inactive”. For the compound `CC1(C)OC2=C(C(=O)c3ccccc3C2=O)[C@H](NCc2ccccc2)[C@H]1O`, the Potency result is “inactive”.

Consider `COc1cccc2c1C(=O)c1c(O)c3c(c(O)c1C2=O)C[C@@](O)(C(=O)CO)C[C@@H]3O[C@H]1C[C@H](N)[C@H](O[C@@H]2CCCCO2)[C@H](C)O1`, for which the Potency entry was “inactive”. For the compound `Oc1ccc(/C=C/c2cc(O)cc(O)c2)cc1`, the Potency result was “inactive”. As for `O=C1C[C@@H](c2ccc(O)cc2)Oc2cc(O)cc(O)c21`, the entry is “inactive”; as for `CN(C)c1ccc(C(=C2C=CC(=[N+](C)C)C=C2)c2ccccc2)cc1`, “inactive”; as for `CCCC(=O)OC[C@@H](OC(=O)CCC)[C@@H](OC(=O)CCC)[C@H](Cn1c2nc(=O)[nH]c(=O)c-2nc2cc(C)c(C)cc21)OC(=O)CCC`, “inactive”. Take `[O-][n+]1ccccc1SSc1cccc[n+]1[O-]`: the Potency result is “inactive”. In the case of `CC(C)(C)OC(=O)CN(Cc1ccc(Cl)cc1)Cc1ccc([N+](=O)[O-])s1`, the Potency was 35.5 µM (active). Take `CS(=O)(=O)c1ccc(-c2cn3ccccc3n2)cc1`: the Potency entry was “inactive”. With `COc1ccc(/C=C/C(=O)Nc2ccccc2C(=O)O)cc1OC`, the Potency result was “inactive”. Take `CCOCCOC(=O)/C=C/c1ccc(OC)cc1`: the Potency result is “inactive”. As for `O=C1NC(=O)C(=Cc2ccc(-c3ccc(F)cc3)o2)S1`, the entry is “inactive”. As for `O=C(C=CC=Cc1ccc2c(c1)OCO2)N1CCCCC1`, the entry is “inactive”.
